# Experimental data: PubChem BioAssay (NCI)
# This is part of a sample that, as a whole, favours compounds with a hit. Of some 79,000 tested, about 15% had one in any assay. Values without a mark were called inactive. Active and inactive are the calls of the source. No stated cut-off is given here; in the data, active means growth inhibition above about 70%; inactive means the rest.
# Assay: NCI Yeast Anticancer Drug Screen. Data for the mlh1 rad18 strain (AID 175)
# Conditions: S. cerevisiae mlh1 rad18 strain growth inhibition, hits give high values
# Procedure: Growth inhibition of yeast strains with defined genetic alterations is measured as a screen for potential anti-cancer activity. Selected strains with alterations in DNA damage repair or cell cycle control were exposed to compounds and growth inhibition was measured relative to vehicle treated controls. The strain used in this assay is mlh1 rad18
# [1] = at 5.0 µM (retest, dose inferred, filed as 0.5)
# [2] = at 50.0 µM (retest, dose inferred, filed as 5.0)
Structure (SMILES),growth inhibition [1],growth inhibition [2],growth inhibition (at 50.0 µM)
O=[N+]([O-])c1ccc(N=Nc2ccc(O)cc2O)cc1,28%,97% (active),97.7% (active)
COC(=O)c1ccccc1C#Cc1ccccc1C(=O)OC,-3%,-5%,50%
CC1CC[N-]CC1.CC1CC[N-]CC1.CC1CC[N-]CC1.CC1CC[N-]CC1.CS(C)=O.CS(C)=O.[Cl-].[Cl-].[Cl-].[Cl-].[Pt+4].[Rh+3],69%,97% (active),97% (active)
Cc1ccc(C2SCc3nc4ccccc4n32)cc1 (configuration not stated),13%,86% (active),48.9%
O=C1Sc2sc(=S)sc2SC1c1ccccc1 (configuration not stated),2%,97% (active),90.5% (active)
COc1ccc(C2=C(Cl)C(=O)N(c3ccc(OC)cc3OC)C(=O)C2(Cl)Cl)cc1,3%,8%,79.8% (active)
CCCCCCCCCC(=O)NN=C(C)C,-131%,46%,90.8% (active)
COc1ccc(C2C3=C(CCC(CN(C)C)C3=O)OC3=C2C(=O)C(CN(C)C)CC3)cc1 (configuration not stated),-13%,-7%,21.1%
O=Nc1c(-c2cccc([N+](=O)[O-])c2)nc2cnccn12,58%,99% (active),97.5% (active)
CC(C)(C)N/N=C(\C(=O)NC1=C(Cl)C(=O)c2ccccc2C1=O)C1C=CCS1(=O)=O (configuration not stated),15%,81% (active),61.5%
CC(C)(CN1CCCCC1)C(=O)/C=C/c1ccc(Cl)c(Cl)c1,52%,97% (active),92.7% (active)
NC1CCCCC1N.O=S(=O)([O-])CCCN1CCN(CCO)CC1.O=S(=O)([O-])CCCN1CCN(CCO)CC1.[Pt+4],16%,98% (active),24.4%
S=C(N/N=C/c1ccccn1)N1CCCCCC1,99% (active),99% (active),88.8% (active)
Clc1ccc2oc(N3CCCCC3)nc2c1,4%,11%,98.7% (active)
